Outcome and AC50 data for 4 compounds are collected here from PubChem BioAssay (EPA / NIEHS).

Activity calls are given as the source filed them. How the source made its calls: active means hit-call score of the fitted dose curve at least 0.9, where 1 is the maximum; inactive means score below 0.9.

What all share (conditions): mRNA level, 48 h; actives raise or lower the signal
Read-out in assay [1]: Cyclin D1 (CCND1), CCND1 (gene 595)
The experiment in a line: LTEA_HepaRG_CCND1: Life Technologies and Expression Analysis (LTEA) Assay for Cyclin D1 (CCND1) using HepaRG (AID 2283451). The procedure, abridged: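 Differentiated human HepaRG cells in serum-free induction medium were exposed 48 h to eight half-log concentrations up to 100 uM in 0.5% DMSO; mRNA quantified by TaqMan qRT-PCR, normalized to ACTB, GAPDH, POLR2A, fitted bidirectionally versus DMSO.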

Read-out in assay [2]: catalase (CAT), CAT (gene 847)
The experiment in a line: LTEA_HepaRG_CAT: Life Technologies and Expression Analysis (LTEA) Assay for catalase (CAT) using HepaRG (AID 2283452). The procedure, abridged: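 HepaRG cells in serum-free induction medium, 0.5% DMSO vehicle, exposed 48 h in duplicate over 8 half-log concentrations from 100 uM. CAT mRNA measured by qRT-PCR, normalized to ACTB, GAPDH, POLR2A; bidirectional fit versus DMSO.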

Read-out in assay [3]: flavin-containing dimethylaniline monooxygenases 3 (FMO3), FMO3 (gene 2328)
Put plainly: LTEA_HepaRG_FMO3: Life Technologies and Expression Analysis (LTEA) Assay for flavin-containing dimethylaniline monooxygenases 3 (FMO3) using HepaRG (AID 2283453). The procedure, abridged:
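Differentiated HepaRG cells in serum-free induction medium, exposed 48 h in duplicate to 8 half-log concentrations up to 100 uM in 0.5% DMSO. FMO3 mRNA by qRT-PCR, normalized to ACTB, GAPDH, POLR2A; bidirectional fit vs DMSO.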

Read-out in assay [4]: Cytochrome P450 (CYP1A1), CYP1A1 (gene 1543)
Put plainly: LTEA_HepaRG_CYP1A1: Life Technologies and Expression Analysis (LTEA) Assay for Cytochrome P450 (CYP1A1) using HepaRG (AID 2283454). The procedure, abridged: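 Differentiated HepaRG cells in serum-free induction medium were exposed in duplicate for 48 h to eight half-log concentrations up to 100 uM in 0.5% DMSO. CYP1A1 mRNA was quantified by TaqMan qRT-PCR, normalized to ACTB, GAPDH and POLR2A.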

Read-out in assay [5]: CFLAR gene, CFLAR (gene 8837)
The experiment in a line: LTEA_HepaRG_CFLAR: Life Technologies and Expression Analysis (LTEA) Assay for CFLAR gene using HepaRG (AID 2283455). The procedure, abridged:
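Differentiated HepaRG cells in serum-free induction medium were exposed 48 h in duplicate to eight half-log concentrations up to 100 uM in 0.5% DMSO; mRNA measured by TaqMan qRT-PCR, normalized to ACTB, GAPDH, POLR2A; bidirectional fitting versus DMSO.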

Read-out in assay [6]: Forkhead box O1 (FOXO1), FOXO1 (gene 2308)
Put plainly: LTEA_HepaRG_FOXO1: Life Technologies and Expression Analysis (LTEA) Assay for Forkhead box O1 (FOXO1) using HepaRG (AID 2283456). A digest of the protocol: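 Differentiated HepaRG cells, in serum-free induction medium with 0.5% DMSO, exposed 48 h in duplicate to 8-point half-log series from 100 uM. FOXO1 mRNA measured by TaqMan qRT-PCR, normalized to ACTB, GAPDH, POLR2A; bidirectional fit versus DMSO.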

Read-out in assay [7]: growth arrest and DNA damage 45 (GADD45A), GADD45A (gene 1647)
Put plainly: LTEA_HepaRG_GADD45A: Life Technologies and Expression Analysis (LTEA) Assay for growth arrest and DNA damage 45 (GADD45A) using HepaRG (AID 2283458). A digest of the protocol:
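Cells plated and cultured 48 h, switched to serum-free induction medium, then dosed for 48 h (100 uM top, half-log dilutions, 0.5% DMSO). RNA was isolated and transcript measured by Fluidigm qRT-PCR.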

Read-out in assay [8]: Forkhead box O3 (FOXO3), FOXO3 (gene 2309)
Put plainly: LTEA_HepaRG_FOXO3: Life Technologies and Expression Analysis (LTEA) Assay for Forkhead box O3 (FOXO3) using HepaRG (AID 2283459). A digest of the protocol:
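Differentiated human HepaRG cells, 48 h post-plating, exposed in duplicate for 48 h in serum-free induction medium; 8-point half-log series from 100 uM in 0.5% DMSO. FOXO3 mRNA by TaqMan qRT-PCR, normalized to ACTB/GAPDH/POLR2A; bidirectional fit versus DMSO.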

Read-out in assay [9]: ABC Transporter (ABCC3), ABCC3 (gene 8714)
Put plainly: LTEA_HepaRG_ABCC3: Life Technologies and Expression Analysis (LTEA) Assay for ABC Transporter (ABCC3) using HepaRG (AID 2283462). A digest of the protocol: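 HepaRG cells in serum-free induction medium were exposed for 48 h in duplicate to 8-point half-log concentrations topping at 100 uM in 0.5% DMSO. ABCC3 mRNA was measured by qRT-PCR normalized to ACTB, GAPDH and POLR2A, with bidirectional fitting versus DMSO.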

Read-out in assay [10]: ABC Transporter (ABCC2), ABCC2 (gene 1244)
Put plainly: LTEA_HepaRG_ABCC2: Life Technologies and Expression Analysis (LTEA) Assay for ABC Transporter (ABCC2) using HepaRG (AID 2283464). The procedure, abridged:
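HepaRG cells were plated 48 h, switched to serum-free induction medium, then exposed in duplicate for 48 h to 8 concentrations (top 100 uM, half-log steps, 0.5% DMSO). ABCC2 mRNA was measured by qRT-PCR normalized to ACTB/GAPDH/POLR2A; bidirectional fitting versus DMSO.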

Read-out in assay [11]: Broad substrate specificity ATP-binding cassette transporter ABCG2 (Homo sapiens) (UniProt Q9UNQ0)
Put plainly: LTEA_HepaRG_ABCG2: Life Technologies and Expression Analysis (LTEA) Assay for ABC Transporter (ABCG2) using HepaRG (AID 2283465). A digest of the protocol: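 Differentiated HepaRG cells were exposed for 48 h in serum-free induction medium to 8 half-log concentrations, top 100 uM, in 0.5% DMSO. ABCG2 mRNA was measured by qRT-PCR, normalized to ACTB, GAPDH and POLR2A, with bidirectional fitting versus DMSO.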

Read-out in assay [12]: ATP-citrate lyase (ACLY), ACLY (gene 47)
The experiment in a line: LTEA_HepaRG_ACLY: Life Technologies and Expression Analysis (LTEA) Assay for ATP-citrate lyase (ACLY) using HepaRG (AID 2283466). The procedure, abridged: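 Differentiated HepaRG cells exposed 48 h in serum-free induction medium to eight half-log concentrations up to 100 uM in 0.5% DMSO, duplicates. Transcript measured by Fluidigm TaqMan qRT-PCR, normalized to ACTB, GAPDH, POLR2A; bidirectional fit versus DMSO.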

Read-out in assay [13]: Peroxisomal acyl-coenzyme A oxidase 1 (ACOX1) gene, ACOX1 (gene 51)
The experiment in a line: LTEA_HepaRG_ACOX1: Life Technologies and Expression Analysis (LTEA) Assay for Peroxisomal acyl-coenzyme A oxidase 1 (ACOX1) gene using HepaRG (AID 2283467). A digest of the protocol: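 HepaRG cells, plated 48 h then switched to serum-free induction medium, were exposed in duplicate for 48 h to 8-point half-log concentrations up to 100 uM in 0.5% DMSO. ACOX1 mRNA was measured by qRT-PCR, normalized to ACTB/GAPDH/POLR2A, and fitted bidirectionally versus DMSO.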

Read-out in assay [14]: Alkaline Phosphatase, Placental (ALPP) gene, ALPP (gene 250)
Put plainly: LTEA_HepaRG_ALPP: Life Technologies and Expression Analysis (LTEA) Assay for Alkaline Phosphatase, Placental (ALPP) gene using HepaRG (AID 2283468). The procedure, abridged:
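Differentiated human HepaRG cells were plated and cultured 48 h, then exposed in duplicate for 48 h in serum-free induction medium to eight half-log concentrations from 100 uM in 0.5% DMSO. ALPP mRNA was measured by TaqMan qRT-PCR, normalized to ACTB, GAPDH, POLR2A.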

Read-out in assay [15]: Bcl-2 (BAD) gene, BAD (gene 572)
The experiment in a line: LTEA_HepaRG_BAD: Life Technologies and Expression Analysis (LTEA) Assay for Bcl-2 (BAD) gene using HepaRG (AID 2283469). The procedure, abridged: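 Differentiated HepaRG cells were exposed in duplicate in 0.5% DMSO for 48 h to eight-point half-log concentrations up to 100 uM. BAD mRNA was measured by Fluidigm TaqMan qRT-PCR, normalized to ACTB, GAPDH and POLR2A, and fitted bidirectionally against DMSO.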

Read-out in assay [16]: Bcl-2 (BAX) gene, BAX (gene 581)
Put plainly: LTEA_HepaRG_BAX: Life Technologies and Expression Analysis (LTEA) Assay for Bcl-2 (BAX) gene using HepaRG (AID 2283470). The procedure, abridged:
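HepaRG (human liver), 48 h exposure, duplicate wells. 8-pt curve, half-log from 100 uM, 0.5% DMSO. BAX transcript by TaqMan qRT-PCR; ACTB/GAPDH/POLR2A normalization; gain or loss vs DMSO baseline.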

Read-out in assay [17]: ABC Transporter (ABCB1), ABCB1 (gene 5243)
Put plainly: LTEA_HepaRG_ABCB1: Life Technologies and Expression Analysis (LTEA) Assay for ABC Transporter (ABCB1) using HepaRG (AID 2283460). The procedure, abridged: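 HepaRG cells exposed in duplicate for 48 h in serum-free induction medium to eight half-log concentrations up to 100 uM in 0.5% DMSO. ABCB1 mRNA quantified by qRT-PCR, normalised to ACTB, GAPDH and POLR2A; fitted bidirectionally versus DMSO.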

Read-out in assay [18]: growth arrest and DNA damage 45 (GADD45B), GADD45B (gene 4616)
The experiment in a line: LTEA_HepaRG_GADD45B: Life Technologies and Expression Analysis (LTEA) Assay for growth arrest and DNA damage 45 (GADD45B) using HepaRG (AID 2283461). The procedure, abridged: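 Differentiated HepaRG cells, plated 48 h then switched to serum-free induction medium, were exposed 48 h in duplicate to eight half-log concentrations from 100 uM in 0.5% DMSO; mRNA quantified by qRT-PCR, normalized to ACTB/GAPDH/POLR2A, bidirectional fit versus DMSO.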

Read-out in assay [19]: ABC Transporter (ABCB11), ABCB11 (gene 8647)
Put plainly: LTEA_HepaRG_ABCB11: Life Technologies and Expression Analysis (LTEA) Assay for ABC Transporter (ABCB11) using HepaRG (AID 2283463). A digest of the protocol:
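Differentiated human HepaRG cells in serum-free induction medium, dosed in duplicate for 48 h. Eight-point half-log series from 100 uM in 0.5% DMSO; ABCB11 mRNA by qRT-PCR, normalized to ACTB, GAPDH, POLR2A, fitted bidirectionally versus DMSO.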

Sequence of Broad substrate specificity ATP-binding cassette transporter ABCG2 (Homo sapiens) (Q9UNQ0 whole entry, looked up): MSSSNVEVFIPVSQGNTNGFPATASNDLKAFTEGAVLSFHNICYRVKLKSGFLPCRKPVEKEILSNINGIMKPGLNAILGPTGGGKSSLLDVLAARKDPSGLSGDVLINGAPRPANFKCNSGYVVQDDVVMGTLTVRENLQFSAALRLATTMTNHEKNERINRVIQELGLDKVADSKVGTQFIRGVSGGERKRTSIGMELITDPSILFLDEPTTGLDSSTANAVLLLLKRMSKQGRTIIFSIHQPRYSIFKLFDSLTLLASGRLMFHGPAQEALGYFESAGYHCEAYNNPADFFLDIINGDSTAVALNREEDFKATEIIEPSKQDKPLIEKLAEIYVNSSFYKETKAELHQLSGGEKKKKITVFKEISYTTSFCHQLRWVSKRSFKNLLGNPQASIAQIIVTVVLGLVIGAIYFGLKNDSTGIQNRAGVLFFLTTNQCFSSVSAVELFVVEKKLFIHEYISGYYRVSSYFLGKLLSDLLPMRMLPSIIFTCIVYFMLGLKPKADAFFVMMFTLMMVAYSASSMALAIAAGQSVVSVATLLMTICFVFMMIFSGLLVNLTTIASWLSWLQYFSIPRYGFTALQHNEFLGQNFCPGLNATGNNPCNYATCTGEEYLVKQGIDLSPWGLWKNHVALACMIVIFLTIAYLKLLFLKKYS

The AC50 is the midpoint of the concentration-response curve, whichever way the signal moves. Take `C1=Cc2cccc3cccc1c23`: the result in assay [1], in assay [2], in [3], in [5], in assay [6] and in assay [7] was inactive. Also, the outcome in assay [8], in assay [9], in [10], in [11], in assay [12] and in assay [13] was inactive. The result in assay [14], in assay [15] and in assay [16] was inactive. In assay [4], the AC50 was 20.9 µM (active).

For the compound `Cn1cc(-c2ccccc2)c(=O)c(-c2cccc(C(F)(F)F)c2)c1`, the compound was classed as inactive in assay [1], in assay [2], in [3], in assay [6], in assay [8] and in [18]. In addition, the compound was called inactive in [19], in assay [12], in assay [13], in assay [15] and in assay [16]. For the same compound, the AC50 was 32.6 µM (active) in assay [4]; 9.92 µM (active) in [5]; 7.25 µM (active) in [17]; 5.1 µM (active) in assay [10]; 10.6 µM (active) in [11]; 50 µM (active) in assay [14].

On to `Nc1ccc(Cc2ccc(N)cc2)cc1`, for which the result in [1], in [2], in assay [3], in assay [5], in [6] and in assay [7] was inactive. For the same compound, the call in assay [8], in assay [18], in assay [9], in assay [19], in assay [10] and in [11] was inactive. Also, the call in assay [12], in assay [13], in [14], in assay [15] and in assay [16] was inactive. Further, the AC50 in assay [4] was 32.3 µM (active).

Take `COP(=S)(OC)SCN1C(=O)c2ccccc2C1=O`: the result in assay [1], in assay [2], in assay [3], in assay [5], in [6] and in assay [7] was inactive. Also, the call in assay [8], in [18], in assay [19], in assay [10], in [11] and in assay [12] was inactive. In addition, the result in assay [13], in assay [14], in assay [15] and in [16] was inactive. Further, the AC50 in [4] was 30.9 µM (active).
